Source: PubChem BioAssay (several laboratories)
Vc quorum ag: inducers of Vibrio cholerae quorum light production without autoinducers; V. cholerae BH1578 lux reporter, luminescence, 6 h; activation, % at 18.7 µM; actives 0.16% (n = 350,000); AID 588436; in the data active = activation mostly above about 9.7%, no sharp cut-off
Mtb FBA inh: inhibits M. tuberculosis FBA enzyme; P9WQA3; purified M. tuberculosis FBA, fluorescence read-out; inhibition, % at 1 µM; actives 2.3% (n = 360,000); AID 588726; in the data active = inhibition above about 27%;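 also: 0% = vehicle and 100% = reference inhibitor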
Target sequence (P9WQA3 whole entry, looked up): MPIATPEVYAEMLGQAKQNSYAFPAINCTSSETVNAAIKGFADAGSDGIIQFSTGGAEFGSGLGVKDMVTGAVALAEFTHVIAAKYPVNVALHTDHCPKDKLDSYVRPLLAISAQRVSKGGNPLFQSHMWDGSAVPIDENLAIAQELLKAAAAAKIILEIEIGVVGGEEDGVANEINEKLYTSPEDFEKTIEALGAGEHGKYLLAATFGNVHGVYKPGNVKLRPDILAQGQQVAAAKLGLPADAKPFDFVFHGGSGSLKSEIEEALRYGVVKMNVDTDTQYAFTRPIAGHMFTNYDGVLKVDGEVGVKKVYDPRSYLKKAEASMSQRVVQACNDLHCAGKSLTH
CCHF vOTU inh-1: CCHFV vOTU protease inhibition; Pep-AMC fluorescence; inhibition, % at 11.5 µM; actives 0.55% (n = 370,000); AID 651958; also: 0% = vehicle wells with enzyme and 100% = no enzyme wells
GDH-TPI inh: counter-screen for M. tuberculosis FBA inhibitors: GDH-TPI coupled enzymes. GDH-TPI coupled enzyme counterscreen, NADH absorbance. inhibition, % at 4.8 µM. actives 1.2% (n = 360,000). AID 588335;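 also: 0% = DMSO wells and 100% = wells lacking the enzyme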
CCHF vOTU inh-2: confirmation of CCHF virus vOTU protease inhibitors; shares compounds with CCHF vOTU inh-1; Recombinant CCHFV vOTU, Pep-AMC fluorescence; inhibition, % at 11.5 µM; actives 17% (n = 1,900); AID 686976
Numbers without * were called inactive; i = inactive; nt = no result shown. Sampled rows, rich in hits. Any-hit rate of the full collection: about 3.9%. Rule as the data show it, unless noted: active = inhibition above about 30%; inactive = the rest.

SMILES | Vc quorum ag | Mtb FBA inh | CCHF vOTU inh-1 | GDH-TPI inh | CCHF vOTU inh-2
Nn1cnnc1N/N=C/c1cccc(Cl)c1Cl | -1 | 2 | 61* | 23 | -1
COc1ccc(S(=O)(=O)/N=C2\C=C(Nc3ccc(O)cc3)C(=O)c3ccccc32)cc1 | i | -7 | 110* | 8 | 105*
CCc1cc(=S)n2c([nH]c3ccccc32)c1C#N | 0 | 9 | nt | -1 | nt
COc1ccc(CCCc2nnc(SCC(=O)N/N=C\c3ccc(O)c(OC)c3)o2)cc1C | -1 | -1 | 5 | 18 | nt
CC(C)Oc1ccc(C(=O)NCCCNC(=O)c2ccccn2)cc1 | -1 | -2 | 1 | -7 | nt
COc1ccc2[nH]c3c(NCCC4=CCCCC4)ncnc3c2c1 | -1 | 26 | -44 | 4 | nt
COc1ccccc1CNC(=O)Cn1nc(C(F)(F)F)cc1C | 3 | 1 | -2 | 4 | nt
C=CCc1cccc(/C=N/c2ncccc2O)c1O | -8 | 0 | 59* | 8 | 16
Cc1ccc(S(=O)(=O)c2n[nH]n3c2nc(=O)c2ccccc23)cc1 | -7 | 10 | -2 | 7 | nt
O=C(NCCCO)c1ccc2nc(-c3ccco3)c(-c3ccco3)nc2c1 | i | -2 | 40* | 13 | 55*
Cc1nc(-c2ccccc2)ccc1C(=O)O | i | 1 | -5 | 0 | nt
COc1cc(C(=O)O[C@H]2CC(C)=CC[C@@]3(C)CC[C@@](O)(C(C)C)[C@H]23)ccc1O | i | 0 | 38* | 4 | 5
Oc1ccc(-c2nc(-c3ccc(F)cc3)c(-c3ccncc3)[nH]2)cc1 | 4 | 2 | 7 | 19 | nt
Fc1ccc(-c2cn3ccccc3n2)cc1 | 1 | 26 | 7 | 3 | nt
Cc1ccccc1NC(=O)Cn1c(=O)n(-c2ccc(CC(=O)NCC3CCCO3)cc2)c(=O)c2ccccc21 (stereo not given) | 0 | 3 | 8 | -1 | nt
Cc1cccc(C)c1-n1cccc1/C=C1/C(=N)N2C(=NC1=O)SN=C2S(C)(=O)=O | 0 | -4 | 35* | 32* | 23
O=C(/C(C=Nc1ccc(F)cc1)=C(/O)c1ccco1)C(F)(F)F | 0 | -1 | 33* | 17 | -6
COc1ccccc1-c1cnc(C(O)c2cccc(C)c2C)[nH]1 (stereo not given) | -1 | -1 | 9 | -7 | nt
COc1ccc(N(C)S(=O)(=O)c2cccc(C(=O)Nc3nc(C)c(C(C)=O)s3)c2)cc1 | i | 3 | 35* | 16 | 0
CC1(C)CC(=O)c2cc(OCC(=O)N3CCN(c4ccccc4F)CC3)ccc2O1 | 0 | 18 | -16 | 7 | nt
CC(C)C1C(=O)N(Cc2cn(Cc3ccco3)nn2)CCS(=O)(=O)N1Cc1ccc(-c2ccc(F)nc2)cc1 (stereo not given) | 1 | 0 | -6 | 6 | nt
CCN(CC)C(=O)/C(=C/c1cn(S(=O)(=O)N(C)C)c2ccccc12)NC(=O)c1ccc(OC)cc1 | 0 | -2 | 8 | 10 | nt
CCCN1C2=C(C(=O)CC(C)(C)C2)C(c2ccc(F)cc2)C2=C1c1ccccc1C2=O (stereo not given) | 0 | 1 | 0 | 2 | nt
CCOC(=O)/C=C(\C)Sc1cc(O)c2ccccc2c1O | i | -5 | 111* | 7 | 98*
O=C(O)CC(NC(=O)C1c2ccccc2Oc2ccccc21)c1ccc(OC2CCCC2)cc1 (stereo not given) | i | 3 | 33* | 1 | 1
SMILES | Vc quorum ag | Mtb FBA inh | CCHF vOTU inh-1 | GDH-TPI inh | CCHF vOTU inh-2
COc1ccc(NC(=O)CN(C)CC(=O)NC(=O)NC2CCCCC2)cc1 | -1 | -2 | 38* | 6 | -18
O=[N+]([O-])c1cc2ccccc2c(O)c1O | -1 | 1 | 83* | 7 | -20
CN(c1ccccc1)S(=O)(=O)c1ccc(C(=O)N2CCN(c3ccccc3)CC2)cc1 | -6 | -2 | -8 | -3 | nt
CC(=O)OCCCNc1cc(SCc2ccco2)c2nonc2c1[N+](=O)[O-] | 0 | -4 | 55* | 17 | -18
CCOc1ccc(Br)cc1S(=O)(=O)N1CCSC1 | 0 | -2 | 11 | 6 | nt
O=C1C(Cl)=C(NCc2cccnc2)C(=O)c2ccccc21 | 0 | -4 | 70* | 9 | 62*
CCC(=O)OC1CCC2C3CCC4CC(=O)C=CC4(C)C3CCC12C (stereo not given) | nt | -2 | 30* | 0 | 10
CCN1/C(=C/C=C/c2sc3ccccc3[n+]2CC)Sc2ccccc21 | -3 | 5 | nt | 15 | nt
CCCCCCCCN1C(=O)[C@H](CC(=O)N2CCN(C(=O)c3ccco3)CC2)C[C@@]2(C(=O)OC)CC(C)(C)CC=C12 | nt | nt | 32* | nt | 11
CCC(=O)NC(c1cccs1)c1cc([N+](=O)[O-])c2cccnc2c1OC (stereo not given) | i | -8 | 124* | 16 | -8
COc1ccccc1Cc1c(-c2cccc(Cl)c2)nc2ccc(C)cn12 | nt | 10 | 2 | nt | nt
OC(c1ccccc1)(c1ccccc1)C1CCN(CCCOc2ccc(OC(F)(F)F)cc2)CC1 | nt | nt | 31* | nt | -1
CCCC(=O)Nc1nnc(SCC(=O)Nc2ccc3c(c2)OCO3)s1 | 0 | 1 | -8 | 4 | nt
O=C(O)Cn1cc(/C=N/NC(=O)c2cc3cc(Br)ccc3o2)c2ccccc21 | -1 | 1 | 31* | 48* | -1
COc1ccc(NC(=O)OC(CN2CCCCC2)C(F)(F)F)cc1 (stereo not given) | 1 | 1 | 7 | 9 | nt
CSc1nc(-c2ccco2)nn1S(C)(=O)=O | nt | 0 | 36* | -4 | 28
Cc1ccc(C)c(/C(O)=C2\C(=O)C(=O)N(CCCN3CCOCC3)C2c2cccnc2)c1 (stereo not given) | i | -3 | 46* | 53* | -16
CNc1cncc(-c2cc(C)c(O)c(C)c2)n1 | 1 | 20 | -1 | 15 | nt
CCOC(=O)c1c(C)oc2c1cc(NS(=O)(=O)c1ccc(C(=O)O)cc1)c1ccccc12 | 0 | 0 | 45* | 12 | 4
CCOC(=O)c1cc2c(=O)n3ccccc3nc2n(C(C)C)c1=NC(=O)c1c(-c2ccccc2Cl)noc1C | i | 18 | -11 | -1 | nt
O=C(O)c1cc(-c2ccc3ccccc3n2)nc2ccccc12 | i | -1 | 5 | 15 | nt
COc1ccc(OC)c(NC(=S)NCCN2CCOCC2)c1 | -3 | -1 | 6 | 0 | nt
CC(=C1N=C(c2ccccc2)OC1=O)c1cccs1 | nt | nt | -6 | nt | nt
CCCn1nc(NS(=O)(=O)c2cccc3nonc23)c2cc3cccc(C)c3nc21 | i | -1 | 42* | 10 | 15
O=C1N/C(=N/Nc2ccccc2)S/C1=C\c1ccccc1 | 0 | 1 | 32* | 29 | 9
Cc1ccc(NC(=O)CSc2nnc(-c3cc(-c4ccc(Cl)cc4)n[nH]3)n2N)cc1 | nt | nt | 99* | nt | -1
O=C1NC[C@@H](CCCCN2C[C@H](Cc3ccc(O)cc3)N(CCC3CCCCC3)C(=O)C2=O)N(CC2CCCCC2)C1=O | nt | nt | 35* | nt | -13
O=[N+]([O-])c1nn(-c2ccc3c(c2)OCCO3)n(O)c1=Nc1ccccc1 | 0 | -4 | 17 | 11 | nt
